Common to all, as to experiment: DAPPL (digital affinity profiling via proximity ligation, sequencing); 10 mM Tris-HCl pH 7.5, 50 mM NaCl, 1 mM DTT, 4% glycerol, room temperature, 30 min; GST-TFs on glutathione beads, 16-mer random dsDNA library, 0.1% formaldehyde crosslink after washing; high values mean tight binding
Details in all cases: protein: recombinant; tags: N-terminal GST; dsDNA, one strand shown

For assay [1], the target named is T1, FLI1 (Homo sapiens, UniProt Q01543 1-452).
T1 sequence: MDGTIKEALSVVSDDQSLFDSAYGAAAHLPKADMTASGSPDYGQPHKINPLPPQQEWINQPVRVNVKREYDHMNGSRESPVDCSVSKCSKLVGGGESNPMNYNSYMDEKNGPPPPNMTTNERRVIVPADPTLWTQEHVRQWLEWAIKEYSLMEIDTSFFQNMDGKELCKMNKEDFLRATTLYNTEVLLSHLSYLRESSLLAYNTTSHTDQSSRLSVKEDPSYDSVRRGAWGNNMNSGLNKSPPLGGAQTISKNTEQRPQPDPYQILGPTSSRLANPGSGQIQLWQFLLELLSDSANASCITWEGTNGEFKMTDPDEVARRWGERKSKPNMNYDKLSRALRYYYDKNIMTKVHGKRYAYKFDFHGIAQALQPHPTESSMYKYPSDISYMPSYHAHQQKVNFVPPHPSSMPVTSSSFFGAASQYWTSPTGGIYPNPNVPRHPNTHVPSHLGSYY
The essentials:
(§1)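 Binding signal is given per hexamer as its read frequency for a factor divided by its frequency in the tag-only sample. GST-fused human transcription factors were expressed in yeast, captured on glutathione beads, barcoded with DNA and pooled with that sample, then incubated with 200 nmole of a 16-mer random double-stranded DNA library in Tris/NaCl/DTT/glycerol buffer for 30 min at room temperature. The pools were then washed, crosslinked, proximity-ligated, amplified by PCR and sequenced on an Illumina NextSeq500.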

Assay [2] concerns the target T2, ELK1 (Homo sapiens, UniProt P19419 1-428).
T2 sequence: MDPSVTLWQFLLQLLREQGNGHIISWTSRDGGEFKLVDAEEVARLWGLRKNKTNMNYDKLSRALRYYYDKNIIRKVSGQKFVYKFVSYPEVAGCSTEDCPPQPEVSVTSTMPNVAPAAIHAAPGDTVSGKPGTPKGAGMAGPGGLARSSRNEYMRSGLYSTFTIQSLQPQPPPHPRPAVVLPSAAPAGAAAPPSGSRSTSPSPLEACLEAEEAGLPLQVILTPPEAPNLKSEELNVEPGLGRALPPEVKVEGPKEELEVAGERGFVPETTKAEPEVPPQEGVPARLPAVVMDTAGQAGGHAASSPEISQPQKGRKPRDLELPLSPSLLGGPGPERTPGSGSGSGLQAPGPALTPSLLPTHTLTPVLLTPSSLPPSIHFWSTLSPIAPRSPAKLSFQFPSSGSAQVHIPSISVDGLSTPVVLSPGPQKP
The essentials: as §1

In assay [3] the target is T3, GABPA (Homo sapiens, UniProt Q06546 1-454).
T3 sequence: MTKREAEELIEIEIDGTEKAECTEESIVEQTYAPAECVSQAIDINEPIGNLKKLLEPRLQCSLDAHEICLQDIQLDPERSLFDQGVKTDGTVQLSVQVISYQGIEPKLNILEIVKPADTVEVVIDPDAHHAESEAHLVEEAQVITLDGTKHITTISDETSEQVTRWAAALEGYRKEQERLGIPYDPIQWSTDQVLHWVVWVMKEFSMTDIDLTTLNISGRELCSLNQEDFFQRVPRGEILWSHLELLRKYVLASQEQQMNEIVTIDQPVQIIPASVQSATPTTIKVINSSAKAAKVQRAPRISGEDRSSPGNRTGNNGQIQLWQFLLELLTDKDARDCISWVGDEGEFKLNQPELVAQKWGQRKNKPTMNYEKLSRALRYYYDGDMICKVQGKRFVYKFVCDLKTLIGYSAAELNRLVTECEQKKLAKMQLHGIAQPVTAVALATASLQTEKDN
The essentials:
as §1

Assay [4] deals with T4, ERG (Homo sapiens, UniProt P11308 1-479).
T4 sequence: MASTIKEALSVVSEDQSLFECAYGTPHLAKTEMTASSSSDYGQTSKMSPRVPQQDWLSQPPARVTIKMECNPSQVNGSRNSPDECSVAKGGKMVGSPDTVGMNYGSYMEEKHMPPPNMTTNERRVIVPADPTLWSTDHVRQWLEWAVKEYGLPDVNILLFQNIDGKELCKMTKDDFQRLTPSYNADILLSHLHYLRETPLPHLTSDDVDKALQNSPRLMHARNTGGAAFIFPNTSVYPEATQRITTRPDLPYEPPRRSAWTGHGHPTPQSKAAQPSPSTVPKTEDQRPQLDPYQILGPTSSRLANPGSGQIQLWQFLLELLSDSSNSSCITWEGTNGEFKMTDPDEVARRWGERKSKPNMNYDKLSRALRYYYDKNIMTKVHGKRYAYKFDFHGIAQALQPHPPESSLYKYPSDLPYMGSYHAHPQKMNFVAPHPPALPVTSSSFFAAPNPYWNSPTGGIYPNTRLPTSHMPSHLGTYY
The essentials: as §1

In assay [5] the target is ELF1 (Homo sapiens, UniProt P32519 1-619). The method in brief:
as §1

Assay [6] concerns the target T5, EHF (Homo sapiens, UniProt Q9NZC4 1-300).
T5 sequence: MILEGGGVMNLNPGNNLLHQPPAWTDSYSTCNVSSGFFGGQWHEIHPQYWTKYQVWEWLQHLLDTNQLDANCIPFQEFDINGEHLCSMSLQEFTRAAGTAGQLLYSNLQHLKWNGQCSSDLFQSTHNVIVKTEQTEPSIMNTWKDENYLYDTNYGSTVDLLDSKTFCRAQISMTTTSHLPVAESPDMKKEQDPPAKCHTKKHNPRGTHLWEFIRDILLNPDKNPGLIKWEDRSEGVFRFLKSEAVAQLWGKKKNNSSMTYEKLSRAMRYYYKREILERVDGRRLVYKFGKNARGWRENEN
The method in brief:
as §1

For assay [7], the target named is SPI1 (Homo sapiens, UniProt P17947 1-270). The method in brief: as §1
Assay [8] deals with SPIB (Homo sapiens, UniProt Q01892 1-262). The method in brief:
as §1

Assay [9] addresses T6, ELK3 (Homo sapiens, UniProt P41970 1-407).
T6 sequence: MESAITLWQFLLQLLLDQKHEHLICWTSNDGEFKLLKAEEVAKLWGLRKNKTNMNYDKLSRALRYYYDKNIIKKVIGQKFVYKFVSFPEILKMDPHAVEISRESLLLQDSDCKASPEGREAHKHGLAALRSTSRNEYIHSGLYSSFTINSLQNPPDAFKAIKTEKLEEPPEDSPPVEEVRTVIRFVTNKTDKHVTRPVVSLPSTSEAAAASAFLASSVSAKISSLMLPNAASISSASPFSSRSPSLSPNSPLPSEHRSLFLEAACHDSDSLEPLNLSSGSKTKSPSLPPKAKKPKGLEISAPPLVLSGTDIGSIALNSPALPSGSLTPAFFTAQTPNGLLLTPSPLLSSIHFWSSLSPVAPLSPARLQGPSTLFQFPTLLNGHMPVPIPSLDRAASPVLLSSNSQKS
The essentials: as §1

For assay [10], the target named is T7, FEV (Homo sapiens, UniProt Q99581 1-238).
T7 sequence: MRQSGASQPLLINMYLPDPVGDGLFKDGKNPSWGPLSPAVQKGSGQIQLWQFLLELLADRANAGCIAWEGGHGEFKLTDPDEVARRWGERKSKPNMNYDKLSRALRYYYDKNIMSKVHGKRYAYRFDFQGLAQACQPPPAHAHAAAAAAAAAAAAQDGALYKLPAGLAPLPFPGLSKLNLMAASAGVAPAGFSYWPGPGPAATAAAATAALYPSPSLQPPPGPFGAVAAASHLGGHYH
The essentials:
as §1

For assay [11], the target named is ETV5 (Homo sapiens, UniProt P41161 1-510). The essentials:
as §1

Assay [12] concerns the target T8, SPIC (Homo sapiens, UniProt Q8N5J4 1-248).
T8 sequence: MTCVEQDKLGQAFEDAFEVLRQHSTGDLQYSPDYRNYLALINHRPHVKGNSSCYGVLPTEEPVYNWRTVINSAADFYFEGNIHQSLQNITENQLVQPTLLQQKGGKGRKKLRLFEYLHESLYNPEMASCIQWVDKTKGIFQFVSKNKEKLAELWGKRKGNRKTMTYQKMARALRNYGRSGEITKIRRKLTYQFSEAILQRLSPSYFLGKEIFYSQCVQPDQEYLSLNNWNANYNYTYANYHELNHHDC
The method in brief:
as §1

In assay [13] the target is ELF4 (Homo sapiens, UniProt Q99607 1-663). The essentials:
as §1

Assay [14] deals with T9, ELK4 (Homo sapiens, UniProt P28324-2 1-405).
T9 sequence: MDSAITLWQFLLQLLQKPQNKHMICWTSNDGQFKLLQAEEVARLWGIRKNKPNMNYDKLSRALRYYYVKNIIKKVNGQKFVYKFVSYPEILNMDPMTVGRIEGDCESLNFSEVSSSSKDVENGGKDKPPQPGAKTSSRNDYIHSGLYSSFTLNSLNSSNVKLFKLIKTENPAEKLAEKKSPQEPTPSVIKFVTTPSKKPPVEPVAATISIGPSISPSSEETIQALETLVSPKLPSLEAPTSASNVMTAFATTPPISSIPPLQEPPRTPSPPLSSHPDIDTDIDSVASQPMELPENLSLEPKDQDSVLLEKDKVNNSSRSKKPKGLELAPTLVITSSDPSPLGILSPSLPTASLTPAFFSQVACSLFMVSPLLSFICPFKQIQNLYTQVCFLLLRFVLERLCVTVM
The essentials:
as §1

Assay [15] has as its target T10, ETV2 (Homo sapiens, UniProt O00321 1-342).
T10 sequence: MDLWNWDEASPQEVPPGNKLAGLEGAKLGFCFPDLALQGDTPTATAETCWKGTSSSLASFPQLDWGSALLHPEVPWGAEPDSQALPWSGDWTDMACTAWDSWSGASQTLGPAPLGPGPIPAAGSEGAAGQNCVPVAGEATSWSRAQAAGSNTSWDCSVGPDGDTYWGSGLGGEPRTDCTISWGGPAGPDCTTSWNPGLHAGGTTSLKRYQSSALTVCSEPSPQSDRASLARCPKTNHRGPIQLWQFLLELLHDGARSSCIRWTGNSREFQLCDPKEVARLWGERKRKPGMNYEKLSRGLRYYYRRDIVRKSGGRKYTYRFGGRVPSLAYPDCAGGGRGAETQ
The method in brief: as §1

In assay [16] the target is T11, ELF3 (Homo sapiens, UniProt P78545 1-371).
T11 sequence: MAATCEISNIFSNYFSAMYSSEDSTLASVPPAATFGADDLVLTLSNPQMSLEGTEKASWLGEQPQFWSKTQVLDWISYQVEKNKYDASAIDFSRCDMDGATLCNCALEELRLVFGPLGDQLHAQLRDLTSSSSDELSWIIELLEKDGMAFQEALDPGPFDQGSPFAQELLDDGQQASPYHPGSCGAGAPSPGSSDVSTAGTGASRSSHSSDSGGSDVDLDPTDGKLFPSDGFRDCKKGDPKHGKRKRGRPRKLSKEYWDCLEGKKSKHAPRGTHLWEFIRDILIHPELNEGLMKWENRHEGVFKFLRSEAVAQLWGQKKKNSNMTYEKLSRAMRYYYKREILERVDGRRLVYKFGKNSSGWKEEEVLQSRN
The essentials: as §1

For assay [17], the target named is CRX (Homo sapiens, UniProt O43186 1-299). The method in brief:
as §1

Assay [18] concerns the target ETV1 (Homo sapiens, UniProt P50549 1-477). The method in brief: as §1

Chain of CRX (O43186 whole entry): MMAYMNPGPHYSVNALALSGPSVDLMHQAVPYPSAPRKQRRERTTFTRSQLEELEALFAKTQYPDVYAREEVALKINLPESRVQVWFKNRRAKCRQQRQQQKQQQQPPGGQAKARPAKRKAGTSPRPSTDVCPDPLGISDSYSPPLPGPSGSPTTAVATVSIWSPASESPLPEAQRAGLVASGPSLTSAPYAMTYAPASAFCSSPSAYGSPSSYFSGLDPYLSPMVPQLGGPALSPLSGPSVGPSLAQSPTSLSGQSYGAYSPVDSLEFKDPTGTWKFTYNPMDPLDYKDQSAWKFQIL
Chain of ETV1 (P50549 whole entry): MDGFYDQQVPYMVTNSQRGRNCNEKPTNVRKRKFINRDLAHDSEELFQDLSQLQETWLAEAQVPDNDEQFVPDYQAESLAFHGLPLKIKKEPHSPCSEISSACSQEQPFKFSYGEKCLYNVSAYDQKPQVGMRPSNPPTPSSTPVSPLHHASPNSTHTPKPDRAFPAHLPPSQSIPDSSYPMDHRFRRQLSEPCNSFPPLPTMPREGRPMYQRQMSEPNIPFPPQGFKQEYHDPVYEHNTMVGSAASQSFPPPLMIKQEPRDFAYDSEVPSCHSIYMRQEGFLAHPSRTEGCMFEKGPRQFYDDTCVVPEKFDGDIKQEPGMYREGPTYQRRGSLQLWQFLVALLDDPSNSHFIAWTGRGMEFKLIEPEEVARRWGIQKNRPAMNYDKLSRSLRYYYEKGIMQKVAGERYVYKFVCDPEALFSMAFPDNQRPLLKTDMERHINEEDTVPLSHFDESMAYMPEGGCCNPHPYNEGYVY
Chain of ETV5 (P41161 whole entry): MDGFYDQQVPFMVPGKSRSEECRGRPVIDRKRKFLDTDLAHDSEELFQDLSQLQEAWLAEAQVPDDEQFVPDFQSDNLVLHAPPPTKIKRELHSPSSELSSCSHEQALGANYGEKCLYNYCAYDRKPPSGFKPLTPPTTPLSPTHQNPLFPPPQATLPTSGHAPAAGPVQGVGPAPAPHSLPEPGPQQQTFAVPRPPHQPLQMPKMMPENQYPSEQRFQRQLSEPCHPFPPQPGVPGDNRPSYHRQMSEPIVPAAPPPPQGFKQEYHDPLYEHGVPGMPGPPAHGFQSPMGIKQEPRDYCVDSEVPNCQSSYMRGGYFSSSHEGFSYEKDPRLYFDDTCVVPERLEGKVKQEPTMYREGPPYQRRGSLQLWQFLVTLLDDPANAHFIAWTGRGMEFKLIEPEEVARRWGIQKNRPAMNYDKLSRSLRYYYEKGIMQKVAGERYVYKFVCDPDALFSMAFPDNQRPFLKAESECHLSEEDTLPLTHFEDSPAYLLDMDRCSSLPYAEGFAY
Chain of ELF4 (Q99607 whole entry): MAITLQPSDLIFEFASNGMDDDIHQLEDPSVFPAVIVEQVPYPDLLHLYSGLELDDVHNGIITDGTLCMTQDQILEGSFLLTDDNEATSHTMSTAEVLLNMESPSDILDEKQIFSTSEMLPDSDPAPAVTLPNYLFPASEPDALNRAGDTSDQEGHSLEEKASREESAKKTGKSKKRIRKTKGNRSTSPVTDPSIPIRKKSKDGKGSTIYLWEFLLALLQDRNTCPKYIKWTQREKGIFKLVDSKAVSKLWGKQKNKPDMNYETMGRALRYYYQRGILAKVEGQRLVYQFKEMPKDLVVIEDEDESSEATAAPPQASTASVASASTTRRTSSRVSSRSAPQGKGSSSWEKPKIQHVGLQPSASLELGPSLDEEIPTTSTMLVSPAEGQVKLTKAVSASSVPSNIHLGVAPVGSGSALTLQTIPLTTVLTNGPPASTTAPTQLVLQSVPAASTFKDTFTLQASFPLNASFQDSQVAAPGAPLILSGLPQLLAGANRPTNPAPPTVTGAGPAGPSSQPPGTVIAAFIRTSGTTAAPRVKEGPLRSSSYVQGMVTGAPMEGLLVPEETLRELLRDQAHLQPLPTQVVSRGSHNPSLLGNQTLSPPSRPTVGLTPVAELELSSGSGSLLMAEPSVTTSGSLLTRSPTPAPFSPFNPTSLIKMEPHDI
Chain of ELF1 (P32519 whole entry): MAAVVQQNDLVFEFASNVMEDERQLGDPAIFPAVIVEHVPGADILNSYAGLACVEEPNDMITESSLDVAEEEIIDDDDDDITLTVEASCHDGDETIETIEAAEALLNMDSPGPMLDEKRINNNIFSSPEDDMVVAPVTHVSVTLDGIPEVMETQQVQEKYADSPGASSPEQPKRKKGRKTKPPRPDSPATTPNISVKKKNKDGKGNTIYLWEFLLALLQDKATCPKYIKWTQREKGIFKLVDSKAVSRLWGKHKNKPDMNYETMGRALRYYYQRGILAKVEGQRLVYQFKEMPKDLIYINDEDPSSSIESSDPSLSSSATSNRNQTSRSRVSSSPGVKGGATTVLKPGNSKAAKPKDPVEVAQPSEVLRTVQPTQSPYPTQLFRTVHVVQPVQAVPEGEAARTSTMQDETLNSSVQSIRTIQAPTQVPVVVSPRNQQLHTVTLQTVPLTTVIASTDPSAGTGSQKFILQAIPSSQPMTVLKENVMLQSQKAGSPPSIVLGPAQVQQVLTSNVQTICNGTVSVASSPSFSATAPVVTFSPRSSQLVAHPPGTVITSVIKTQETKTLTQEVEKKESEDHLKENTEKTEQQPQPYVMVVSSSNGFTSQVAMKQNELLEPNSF
Chain of SPIB (Q01892 whole entry): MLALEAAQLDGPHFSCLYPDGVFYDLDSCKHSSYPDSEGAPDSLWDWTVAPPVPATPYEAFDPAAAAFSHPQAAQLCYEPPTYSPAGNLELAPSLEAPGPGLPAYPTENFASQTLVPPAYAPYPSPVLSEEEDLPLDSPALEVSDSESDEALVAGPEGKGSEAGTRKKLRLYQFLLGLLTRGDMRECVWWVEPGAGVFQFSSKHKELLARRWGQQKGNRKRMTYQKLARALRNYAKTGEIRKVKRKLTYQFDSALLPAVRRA

Regarding CCTCGG, the binding signal in [1] was 1.2 fold enrichment (6-mer frequency, TF over GST control); in assay [2], 1.17 fold enrichment (6-mer frequency, TF over GST control); in assay [3] it was 1.2 fold enrichment (6-mer frequency, TF over GST control); in assay [4], 1.2 fold enrichment (6-mer frequency, TF over GST control); in assay [5], 1.24 fold enrichment (6-mer frequency, TF over GST control); in assay [6] it was 1.33 fold enrichment (6-mer frequency, TF over GST control). The binding signal is 1.14 fold enrichment (6-mer frequency, TF over GST control) in [7]; 1.15 fold enrichment (6-mer frequency, TF over GST control) in assay [8]; 1.05 fold enrichment (6-mer frequency, TF over GST control) in assay [9]; 1.07 fold enrichment (6-mer frequency, TF over GST control) in [10]; 1.2 fold enrichment (6-mer frequency, TF over GST control) in assay [11]; 1.1 fold enrichment (6-mer frequency, TF over GST control) in assay [12]. Besides, the binding signal in assay [13] is 1.25 fold enrichment (6-mer frequency, TF over GST control); in assay [14] it was 1.24 fold enrichment (6-mer frequency, TF over GST control); in [15], 1.24 fold enrichment (6-mer frequency, TF over GST control); in assay [16], 1.3 fold enrichment (6-mer frequency, TF over GST control); in assay [17] it was 1.02 fold enrichment (6-mer frequency, TF over GST control); in assay [18] it was 1.28 fold enrichment (6-mer frequency, TF over GST control).

On to CCATCA, for which the binding signal was 1.26 fold enrichment (6-mer frequency, TF over GST control) in assay [1]; 1.21 fold enrichment (6-mer frequency, TF over GST control) in [2]; 1.22 fold enrichment (6-mer frequency, TF over GST control) in assay [3]; 1.15 fold enrichment (6-mer frequency, TF over GST control) in assay [4]; 1.29 fold enrichment (6-mer frequency, TF over GST control) in assay [5]; 1.18 fold enrichment (6-mer frequency, TF over GST control) in assay [6]. Further, the binding signal was 1.19 fold enrichment (6-mer frequency, TF over GST control) in assay [7]; 1.17 fold enrichment (6-mer frequency, TF over GST control) in [8]; 1.2 fold enrichment (6-mer frequency, TF over GST control) in [9]; 1.13 fold enrichment (6-mer frequency, TF over GST control) in assay [10]; 1.23 fold enrichment (6-mer frequency, TF over GST control) in [11]; 1.09 fold enrichment (6-mer frequency, TF over GST control) in [12]. In addition, the binding signal is 1.2 fold enrichment (6-mer frequency, TF over GST control) in [13]; 1.24 fold enrichment (6-mer frequency, TF over GST control) in assay [14]; 1.11 fold enrichment (6-mer frequency, TF over GST control) in assay [15]; 1.28 fold enrichment (6-mer frequency, TF over GST control) in [16]; 1.04 fold enrichment (6-mer frequency, TF over GST control) in [17]; 1.13 fold enrichment (6-mer frequency, TF over GST control) in [18].

Source of the values: paper PMC7862700, “An all-to-all approach to the identification of sequence-specific readers for epigenetic DNA modifications on cytosine”.
